The text below walks through data of PubChem BioAssay (Tox21).

Inconclusive results are not listed. Where a call stands in place of a potency, no number is given. Calls of active or inactive are those of the source. The call rests on the fitted dose curve; in most records, active means well fitted cell-killing curve with a large enough effect in the repeat runs; inconclusive means weak or mixed curves, or effect the other way; inactive means flat fitted curve, though single readings scatter.
Potency means the concentration at half of the fitted maximal effect.

This assay is described as follows: cAMP Responsive Elements (CRE) small molecule agonists, cell-based qHTS assay: qHTS cell viability counter screen (AID 2060914). Further: nearly all actives have a fitted effect of over 50% in size. Conditions: CRE-bla HEK293T viability, CellTiter-Glo luminescence, 5 h; series mostly up to 92.4 µM. In a few lines:
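In the same wells as the reporter read, viability of CRE-bla HEK 293T cells was quantified by CellTiter-Glo luminescence after a 3 h compound exposure.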
For orientation: qHTS replaces the single test concentration by a dilution series.
With `CNCCC(Oc1ccc(C(F)(F)F)cc1)c1ccccc1` (stereo not given), the Potency result is “inactive”.

As to `OC(CCN1CCCC1)(c1ccccc1)C1CCCCC1` (stereo not given), the Potency entry was “inactive”.

Consider `CC(C)(C)C(=O)OCOC(=O)C1N2C(=O)CC2S(=O)(=O)C1(C)C` (stereo not given), for which the Potency entry is “inactive”.

Take `O=C(Oc1ccccc1)c1cccc(C(=O)Oc2ccccc2)c1`: the Potency entry was “inactive”.

As to `Cn1cc[nH]c1=S`, the Potency entry was “inactive”.

`CCCCC(CC)COC(=O)CC#N` (stereo not given): the Potency entry is “inactive”.

As for `CC(O)(c1ccc(Cl)cc1)c1ccc(Cl)cc1`, the Potency entry is “inactive”.

Consider `CCCCCCCCC/C=C/CC1CC(=O)OC1=O` (stereo not given), for which the Potency result is “inactive”.

On to `CC(C)(C)c1ccc(N)cc1`, for which the Potency entry is “inactive”.

With `CC(C)(C)OC(=O)c1cccc(N)c1`, the Potency result is “inactive”.

Turning to `CC/C=C\CCOC(=O)CC`, the Potency entry was “inactive”.

`O=C(N[C@@H](Cc1ccccc1)[C@@H](O)C(=O)N1C[C@@H](O)[C@@H](O)C1)c1cc2cc(Cl)ccc2[nH]1`: the Potency result is “inactive”.

Regarding `O=CNNC=O`, the Potency result is “inactive”.

In the case of `Cc1c(O)cccc1C(=O)N[C@@H](CSc1ccccc1)[C@H](O)CN1C[C@H]2CCCC[C@H]2C[C@H]1C(=O)NC(C)(C)C`, the Potency entry was “inactive”.

As for `Cc1ccc(O)c(C(C)(C)C)c1`, the Potency entry is “inactive”.

Take `O=c1ccc2ccccc2o1`: the Potency entry was “inactive”.

In the case of `Fc1ccccc1[C@@H](F)COC1CCC(Nc2ncnc3[nH]ncc23)CC1` (stereo not given in full), the Potency result is “inactive”.

Turning to `O=Cc1ccc(O)c(O)c1O`, the Potency result was “inactive”.

`CC(=O)O[C@]1(C(C)=O)CC[C@H]2[C@@H]3C=C(Cl)C4=CC(=O)CC[C@]4(C)[C@H]3CC[C@@]21C`: the Potency entry is “inactive”.

Regarding `CCCCCCOC(=O)C(C)C`, the Potency entry was “inactive”.

With `NCCc1ccn[nH]1`, the Potency result was “inactive”.

In the case of `COc1ccc(OC)c(C(O)CNC(=O)CN)c1` (stereo not given), the Potency result was “inactive”.

Take `NC(=O)n1c(O)c(C(=O)c2cccs2)c2cc(Cl)ccc21`: the Potency entry is “inactive”.

As for `CN1C[C@H](C(=O)N[C@]2(C)O[C@@]3(O)[C@@H]4CCCN4C(=O)[C@H](Cc4ccccc4)N3C2=O)C[C@@H]2c3cccc4[nH]cc(c34)C[C@H]21`, the Potency entry is “inactive”.

Turning to `Clc1ccc(C(Cn2ccnc2)OCc2c(Cl)cccc2Cl)c(Cl)c1` (stereo not given), the Potency entry was “inactive”.

As to `COc1cc(Cc2cnc(N)nc2N)cc(OC)c1OC`, the Potency result was “inactive”.

On to `C[C@](N)(Cc1ccc(O)c(O)c1)C(=O)O`, for which the Potency result was “inactive”.

As to `C/C=C/C(=O)N(CC)c1ccccc1C`, the Potency entry is “inactive”.

As to `CCC(=O)OC/C=C(\C)CCC=C(C)C`, the Potency entry is “inactive”.

As for `CN1CCN(CCCN2c3ccccc3Sc3ccc(C(F)(F)F)cc32)CC1`, the Potency result is “inactive”.

Consider `COCCCCCCCCOCCC[Si](C)(O[Si](C)(C)C)O[Si](C)(C)C`, for which the Potency entry is “inactive”.

As to `CC(C)CC(=O)O`, the Potency entry was “inactive”.

As for `CCO`, the Potency entry is “inactive”.

For the molecule `COC(=O)CCCCCCCCC(=O)OC`, the Potency entry is “inactive”.

As for `CCCCCCCCCCCC(=O)OCC(O)CO` (stereo not given), the Potency result was “inactive”.

Consider `CC(C)COCC(CN(Cc1ccccc1)c1ccccc1)N1CCCC1` (stereo not given), for which the Potency result was “inactive”.

On to `COc1ccc(COC=O)cc1`, for which the Potency entry is “inactive”.

For `CCCC(C(=O)OCCN(CC)CC)(c1ccccc1)c1ccccc1`, the Potency result was “inactive”.

Turning to `NCCCOCCOCCOCCCN`, the Potency result is “inactive”.

Consider `CCCCCCCCCCCCCCCC[N+](C)(C)CCN(Cc1ccc(OC)cc1)c1ncccn1`, for which the Potency was 26.6 µM (active).
